This note sets out measurements from PubChem BioAssay (NCATS).

For test [1], the target named is Rap guanine nucleotide exchange factor 3 (Homo sapiens) (UniProt O95398). Nature of the test: Confirmatory qHTS for antagonist of cAMP-regulated guanine nucleotide exchange factor 3 (EPAC1) (AID 1645880). Note: nearly all actives have a fitted effect of over 55% in size. Note: potency is the fitted concentration of half-maximal effect. In short, it runs like this: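 Nucleotide exchange uses 100 nM EPAC1, 250 nM RAP1B-BODIPY-GDP and 50 uM GDP, with compounds in a concentration-titration series. After 5 min at room temperature, fluorescence (480 nm ex/540 nm em) is read every 5 min for 30 min. Data are normalized to control ATA and DMSO.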
(qHTS replaces the single test concentration by a dilution series.)

Test [2] has the same target. Nature of the test: Confirmatory qHTS for agonist of cAMP-regulated guanine nucleotide exchange factor 3 (EPAC1) (AID 1645881).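 For activation: EPAC1 catalysed release of BODIPY-GDP from Rap1B seen as fluorescence loss; 100% = effect of cAMP agonist control.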 Note: nearly all actives have a fitted effect of over 75% in size. Note: potency is the fitted concentration of half-maximal effect.
The target in test [3] is Rap guanine nucleotide exchange factor 4 (Homo sapiens) (UniProt Q8WZA2). As to the kind of experiment: Confirmatory qHTS for agonist of cAMP-regulated guanine nucleotide exchange factor 4 (EPAC2) (AID 1645884). For activation: % is set by controls: 0 for no effect and ±100 for the full control effect. Note: nearly all actives have a fitted effect of over 65% in size. Note: potency is the fitted concentration of half-maximal effect.
The target is the same in test [4]. Nature of the test: Confirmatory qHTS for antagonist of cAMP-regulated guanine nucleotide exchange factor 4 (EPAC2) (AID 1645885). For activity change, negative = inhibition: % is set by controls: 0 for no effect and ±100 for the full control effect. Note: nearly all actives have a fitted effect of over 25% in size.
In test [5] the target is Rap guanine nucleotide exchange factor 3 (Homo sapiens) (UniProt O95398). Nature of the test: Counterscreen qHTS for antagonist of cAMP-regulated guanine nucleotide exchange factor 3 (EPAC1) (AID 1645888).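 Note: fluorescence loss as bound BODIPY-GDP is released from Rap1B; % of control where 0% means no effect.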 The procedure, abridged: (§1)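 Rap1B–BODIPY-GDP (250 nM) with 50 uM GDP; compounds pin-transferred to 9.74 nM–152 uM final (activator) or from 7.32 nM upwards (inhibitor). Fluorescence Ex/Em 480/540 nm read at 5 and 30 min, then after adding cAMP or buffer, at room temperature.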
In general terms: The purpose of a counterscreen is to sort out artefacts and off-target activity.

The target is the same in test [6]. Nature of the test: Counterscreen qHTS for agonist of cAMP-regulated guanine nucleotide exchange factor 3 (EPAC1) (AID 1645889). For activation: % of control where 0% means no effect. Note: nearly all actives have a fitted effect of over 40% in size. Note: potency is the fitted concentration of half-maximal effect. In short, it runs like this: as §1

Records with an inconclusive call do not appear. Unmarked numbers belong to inactive results. Calls of active or inactive are those of the source. Calls come from the whole dose curve; as a rule, active = well fitted curve in the direction sought with a large enough effect; inconclusive = small, poorly fitted or top-dose-only effect, or another doubt; inactive = no such curve, though single readings can be large; an effect the other way counts as inactive or inconclusive.

Sequence of Rap guanine nucleotide exchange factor 3 (Homo sapiens) (O95398 whole entry, looked up): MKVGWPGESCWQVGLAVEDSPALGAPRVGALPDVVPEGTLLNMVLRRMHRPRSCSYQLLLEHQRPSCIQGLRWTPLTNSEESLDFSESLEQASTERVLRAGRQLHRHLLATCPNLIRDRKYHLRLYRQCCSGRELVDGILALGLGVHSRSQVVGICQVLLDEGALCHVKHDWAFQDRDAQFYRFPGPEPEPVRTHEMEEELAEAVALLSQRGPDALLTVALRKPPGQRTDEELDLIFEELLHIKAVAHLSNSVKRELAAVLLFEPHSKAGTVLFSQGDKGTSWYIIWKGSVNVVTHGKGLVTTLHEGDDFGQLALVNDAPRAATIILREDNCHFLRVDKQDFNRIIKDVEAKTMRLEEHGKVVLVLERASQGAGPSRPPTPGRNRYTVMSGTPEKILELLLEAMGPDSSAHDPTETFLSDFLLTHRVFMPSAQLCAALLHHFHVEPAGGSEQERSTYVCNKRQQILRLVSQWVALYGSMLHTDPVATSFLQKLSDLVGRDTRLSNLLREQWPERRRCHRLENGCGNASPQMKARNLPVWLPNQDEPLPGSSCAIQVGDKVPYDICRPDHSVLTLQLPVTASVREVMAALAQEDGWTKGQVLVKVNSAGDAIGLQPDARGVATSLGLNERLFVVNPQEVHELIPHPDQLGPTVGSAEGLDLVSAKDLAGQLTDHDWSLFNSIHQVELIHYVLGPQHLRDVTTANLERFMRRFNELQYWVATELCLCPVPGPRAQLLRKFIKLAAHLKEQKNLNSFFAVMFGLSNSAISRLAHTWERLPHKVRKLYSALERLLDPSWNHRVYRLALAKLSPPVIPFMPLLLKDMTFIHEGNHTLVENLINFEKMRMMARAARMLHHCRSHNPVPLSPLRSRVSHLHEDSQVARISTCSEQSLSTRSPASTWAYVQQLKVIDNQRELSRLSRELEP
Sequence of Rap guanine nucleotide exchange factor 4 (Homo sapiens) (Q8WZA2 whole entry, looked up): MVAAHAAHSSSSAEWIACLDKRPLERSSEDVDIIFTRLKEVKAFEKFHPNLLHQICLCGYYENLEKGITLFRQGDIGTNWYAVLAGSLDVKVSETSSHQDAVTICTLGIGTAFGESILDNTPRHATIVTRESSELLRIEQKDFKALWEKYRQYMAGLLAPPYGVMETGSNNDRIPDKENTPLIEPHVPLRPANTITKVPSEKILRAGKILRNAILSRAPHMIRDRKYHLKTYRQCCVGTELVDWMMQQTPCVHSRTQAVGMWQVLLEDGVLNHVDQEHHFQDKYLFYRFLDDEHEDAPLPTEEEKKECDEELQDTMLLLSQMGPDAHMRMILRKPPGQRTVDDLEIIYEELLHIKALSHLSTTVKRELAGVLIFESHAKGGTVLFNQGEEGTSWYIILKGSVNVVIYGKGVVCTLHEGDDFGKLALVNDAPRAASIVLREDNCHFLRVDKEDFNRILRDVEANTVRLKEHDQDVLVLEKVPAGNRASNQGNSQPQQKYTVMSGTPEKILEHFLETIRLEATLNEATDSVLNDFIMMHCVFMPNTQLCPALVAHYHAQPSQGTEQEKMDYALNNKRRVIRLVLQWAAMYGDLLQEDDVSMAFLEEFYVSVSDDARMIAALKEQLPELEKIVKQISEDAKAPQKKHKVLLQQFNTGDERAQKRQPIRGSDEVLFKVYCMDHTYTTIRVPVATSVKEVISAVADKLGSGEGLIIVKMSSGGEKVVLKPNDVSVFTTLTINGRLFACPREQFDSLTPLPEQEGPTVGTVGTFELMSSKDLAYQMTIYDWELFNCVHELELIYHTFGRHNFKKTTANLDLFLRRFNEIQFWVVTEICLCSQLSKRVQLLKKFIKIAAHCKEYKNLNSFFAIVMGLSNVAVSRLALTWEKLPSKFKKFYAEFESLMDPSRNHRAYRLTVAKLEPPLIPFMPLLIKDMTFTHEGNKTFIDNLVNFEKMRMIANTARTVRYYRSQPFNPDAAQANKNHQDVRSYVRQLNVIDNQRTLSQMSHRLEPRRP

As for `CCOC(=O)C1CCCN(c2c(NCCN3CCCCC3C)c(=O)c2=O)C1` (configuration not stated), the Potency result in test [1], in test [2], in test [3], in test [4], in test [5] and in test [6] was “inactive” throughout.
Turning to `O=C1NN(c2cccc(Br)c2)C(=O)/C1=C\c1ccccc1`, the Potency in test [1] is 33.8 µM (active). Further, the Potency entry in test [2], in test [3], in test [4], in test [5] and in test [6] was “inactive” throughout.
For the compound `COc1ccc(C(=O)Nc2cc(OC)c(Cl)cc2OC)cc1`, the Potency entry in test [1], in test [2] and in test [4] was “inactive” each time. The activation was 4.3% [at 17.1 µM, percent relative to cAMP agonist control] in test [3] and 10.3% [at 30.8 µM] in test [6]. In test [5], the activity change, negative = inhibition was -12.1% [at 30.8 µM].
For the compound `COc1ccc(CCNC(=O)c2c(C)nn(-c3ccc(F)cc3)c2-n2cccc2)cc1OC`, the Potency entry in test [1], in test [2], in test [3], in test [4], in test [5] and in test [6] was “inactive” each time.
`NS(=O)(=O)c1ccc(-c2cccc(/C=C3\SC(=O)NC3=O)c2)cc1`: in test [1], the Potency was 33.8 µM (active). Besides, the Potency entry in test [2], in test [3], in test [4], in test [5] and in test [6] was “inactive” in each case.
As for `COC(=O)c1cc2sc(Cl)cc2n1Cc1c(C)cc(C)cc1C`, the Potency result in test [1], in test [2], in test [3], in test [4], in test [5] and in test [6] was “inactive” throughout.
Consider `COCCNC(=O)CSc1nc2cc3c(cc2c(=O)n1CCCCCC(=O)NCc1ccc(OC)cc1)OCO3`, for which the Potency entry in test [1], in test [2], in test [3], in test [4], in test [5] and in test [6] was “inactive” throughout.
As to `COc1ccc(N2CCN(C(=O)c3sc4nc(-c5ccc(F)cc5)cn4c3C)CC2)cc1`, the Potency entry in test [1], in test [2], in test [3], in test [4], in test [5] and in test [6] was “inactive” in each case.
As for `CC1=NOC(=O)/C1=C\c1ccc(-c2ccc(Cl)cc2Cl)o1`, the Potency in test [1] is 15.8 µM (active). The Potency entry in test [2] and in test [4] was “inactive” each time. The activation in test [3] is -0.185% [at 17.1 µM, percent relative to cAMP agonist control]; in test [6], 15.1% [at 30.8 µM]. Moreover, the activity change, negative = inhibition in test [5] is -37.2% [at 30.8 µM].
In the case of `CCOCCCn1c(SCC(=O)Nc2ccc(OC)cc2OC)nc2ccccc2c1=O`, the Potency result in test [1], in test [2], in test [3], in test [5] and in test [6] was “inactive” throughout. Also, the outcome in test [4] was “inactive [at 12.7 µM]”.
Regarding `Cc1ccccc1-c1cc(C(=O)NCc2ccc3c(c2)OCO3)n(CC2CC(c3cccnc3)=NO2)n1` (configuration not stated), the Potency result in test [1], in test [2], in test [3], in test [4], in test [5] and in test [6] was “inactive” each time.
As to `O=C1C(Cl)=C(N2CCC(C(=O)O)CC2)C(=O)c2ccccc21`, the Potency result in test [1], in test [2], in test [3], in test [4] and in test [5] was “inactive” each time. In addition, the Potency in test [6] is 15.8 µM (active).
On to `COC(=O)c1ccc(OC(=O)c2ccc(OC)cc2)c(OC)c1`, for which the Potency entry in test [1], in test [2] and in test [4] was “inactive” throughout. The activation in test [3] was 7.15% [at 17.1 µM, percent relative to cAMP agonist control]; in test [6], 6.57% [at 30.8 µM]. Further, in test [5], the activity change, negative = inhibition was -8.27% [at 30.8 µM].
`Cn1c(=O)c2nc3ccc(NC(=O)C(F)(F)F)cc3nc2n(C)c1=O`: in test [1], the Potency was 84.9 µM (active). Also, the Potency result in test [2], in test [3], in test [4], in test [5] and in test [6] was “inactive” throughout.
On to `O=[N+]([O-])c1cc(Cl)ccc1NCCc1ccccn1`, for which the Potency result in test [1], in test [2] and in test [4] was “inactive” each time. In addition, the activation was -1.04% [at 17.1 µM, percent relative to cAMP agonist control] in test [3] and -0.252% [at 30.8 µM] in test [6]. Further, the activity change, negative = inhibition in test [5] was -15.1% [at 30.8 µM].
As for `CC(=O)N1c2ccc(S(=O)(=O)NCCc3ccccc3)cc2CC1C` (configuration not stated), the Potency entry in test [1], in test [2], in test [3], in test [4], in test [5] and in test [6] was “inactive” each time.
With `CCOC(=O)c1c(NC(=O)c2ccc(S(=O)(=O)N3CCC(C)CC3)cc2)sc2c1CCN(C(C)C)C2`, the Potency entry in test [1] and in test [5] was “inactive” each time. Also, the values for the Potency in test [2], in test [3] and in test [6] were 89.1 µM (active), 31.6 µM (active) and 44.7 µM (active), respectively. The outcome in test [4] was “inactive [at 12.7 µM]”.
Turning to `CCC(=O)OCCCNc1nc(-c2ccc(Cl)cc2)nc2ccccc12`, the Potency result in test [1], in test [2], in test [3], in test [4], in test [5] and in test [6] was “inactive” each time.
For `O=C1CC(c2ccccc2C(F)(F)F)c2c(c3ccccc3[nH]c2=O)O1` (configuration not stated), the Potency result in test [1], in test [2], in test [3], in test [4], in test [5] and in test [6] was “inactive” in each case.
Take `Cc1cc2c(c(=O)o1)C(c1ccc([N+](=O)[O-])o1)C(C#N)=C(N)O2` (configuration not stated): the Potency entry in test [1], in test [2], in test [3], in test [4], in test [5] and in test [6] was “inactive” in each case.
With `CC(=O)C1=C(O)C(=O)N(c2cccc(Br)c2)C1c1ccc(Br)cc1` (configuration not stated), the Potency in test [1] is 37.9 µM (active). The Potency result in test [2], in test [3], in test [4], in test [5] and in test [6] was “inactive” throughout.
For the compound `O=C(O)c1cccc(NC(=O)c2cn(-c3ccccc3)nc2-c2cc3ccccc3o2)c1`, the Potency in test [1] was 50.1 µM (active). For the same compound, the Potency result in test [2] and in test [4] was “inactive” throughout. The activation is 0.161% [at 17.1 µM, percent relative to cAMP agonist control] in test [3] and 16.8% [at 30.8 µM] in test [6]. The activity change, negative = inhibition in test [5] was -4.75% [at 30.8 µM].
